Tgondii IFNg = blocks Toxoplasma gondii growth in the presence of IFN-gamma | 3.8% of 69,000 active | AID 1259416 | activity change, negative = inhibition, % (no concentration beside the values) | Toxoplasma gondii growth in IFN-gamma-treated host cells; stronger effect = lower value; in the data active = activity change below about -70%, passing the limit was not always enough;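 note: host cells are HeLa cells infected with Toxoplasma gondii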
Numbers without * were called inactive; ! = a repeat was not active. Only a selection was taken, and hits are over-represented in it overall.

SMILES | Tgondii IFNg
Cc1cc(C(=O)N2CCOc3c(O)cc(-c4ccccc4C)cc3C2)no1 | -63
Fc1ccc(CSc2nnnn2-c2ccc3c(c2)OCO3)c(Cl)c1 | -72*
CC(=O)N1CC2(CCN(C(=O)c3ccc4c(c3)OCCO4)CC2)CC1C(=O)O (centres undefined) | 4
CC1CCN(C(CNC(=O)Cc2nnc(N)s2)c2ccccc2)CC1 (centres undefined) | -1
Cc1nc(-c2ccccn2)nc(N(C)c2ccccc2)c1Cl | -101*
O=S(=O)(c1ccc(F)cc1F)N1CCc2nc(-c3ccccc3)sc2C1 | 37
O=C(O)c1ccc(-c2c[nH]c3ncc(-c4ccccc4)cc23)cc1C1CCCC1 | -85*
Cc1nc(OCC(=O)Nc2cc(Cl)ccc2C)c2ccccc2n1 | -8
O=C(Cn1ncc2c(N3CCCCC3)ncnc21)NC1CCN(Cc2ccccc2)CC1 | -7
CO[C@H]1CN(C)C(=O)c2cc(NC(=O)c3cnccn3)ccc2OC[C@@H](C)NC[C@H]1C | 110
C=CCN1CC(C(=O)N2CCCn3nc(C(=O)OC)cc3C2)CC1=O (centres undefined) | 8
CCCCOC(=O)c1ccc(NC(=O)CSc2nnnn2C2CCCCC2)cc1 | 13
CNC(=O)COc1ccc(-c2c(F)cccc2OC)cc1 | -39
COc1cccc(-c2ccc3c(c2)[C@H]2[C@H](CCN2C(=O)c2ccccc2F)[C@@H](CO)N3C)c1 | -62
Cn1cnc2cc(C(=O)Nc3ccc4c(c3)nc(C(F)(F)F)n4C)ccc21 | -27
Cn1ncc2c(NCc3cc(C(C)(C)C)n[nH]3)nc(C(C)(C)C)nc21 | -75*
Cc1ccc(-c2nc(C(=O)N3CCCC(C)C3)c3n2CCCCC3)cc1 (centres undefined) | -96*
CN1Cc2ccccc2CC2(CCN(C(=O)c3ccsc3)CC2)C1=O | 19
COc1ccc(-c2nc(N3CCN(Cc4ccc5c(c4)OCO5)CC3)c3ccccc3n2)cc1 | -34
CN1CC[C@]2(CCC[C@H](CNC(=O)c3ccccc3)O2)C1 | -33
CC1CCCN(C(=O)c2nc(-c3ccc(Cl)cc3)n3c2CCCCC3)C1 (centres undefined) | -97*
O=C(Nc1ccc(-c2nc(-c3ccccc3)co2)cc1)Nc1cccc(Cl)c1 | -11
C[C@@H]1C(=O)O[C@H]2[C@H](O)C34[C@H]5C[C@@H](C(C)(C)C)[C@]36[C@@H](OC(=O)[C@@H]6O)O[C@]4(C(=O)O5)[C@@]12O (some centres undefined) | 8
COc1ccc(CNc2nc(C)nc(C)c2Oc2ccc(Cl)cc2Cl)cc1 | -8
O=C(c1ccccc1)N1CCc2c([nH]c3ccccc23)C1c1ccc(Cl)cc1 (centres undefined) | -99*
SMILES | Tgondii IFNg
Cc1ccc2c(c1)NC1(CCN(C(=O)c3ccccc3F)CC1)c1cccn1-2 | 14
Cc1cccc2c(C(=O)N(Cc3nccn3C)C(C)C)cc(-c3cnn(C)c3)nc12 | 34
CN1CCN(C(=O)NCc2nc(-c3cccc(F)c3)c(-c3ccccn3)[nH]2)CC1 | 1
COc1cc(C(=O)OCCCN(C)C)cc(OC)c1OC | 0
Cc1ccc(-c2nc3cnccn3c2NCCC(=O)NC2CCN(C)CC2)cc1 | 53
CN(C)C(=O)CN1C[C@@H]2CCN(C(=O)Nc3ccccc3Cl)CC[C@H]2S1(=O)=O | -65
CC(C)n1nc(CNc2ncccn2)c2c1CN(C(=O)N(C)C)CC2 | -76*
CCN1CCN(C(=O)C2=C(C)C(=O)OC23CCN(S(=O)(=O)c2cccs2)CC3)CC1 | 19
O=C(CCc1ccccc1)Nc1ccccc1C(F)(F)F | 30
COc1cccc(-c2ccc(O)cc2)n1 | 28
O=C1c2ccccc2S(=O)(=O)N1Cc1nnnn1-c1cccc(C(F)(F)F)c1 | 17
COc1ccccc1N1CCN(C(=O)CC2Nc3c4ccccc4nc(=S)n3C2=O)CC1 (centres undefined) | 0
Cc1nc(N2CCN(c3cc(=O)[nH]nc3-c3ccccc3)CC2)c2cnn(C)c2n1 | -84*
COc1ccc(-c2nc(NCCCN3CCN(C)CC3)c3ccccc3n2)cc1 | -51
Cc1ccc(C)c(-c2nc(CSc3nc4c(=O)[nH]c(C)nc4n3C)c(C)o2)c1 | -4
O=c1[nH]c2cc(C(F)(F)F)cc(Br)c2[nH]c1=O | -64
Cc1nc2ccccc2nc1SCC(=O)Nc1ccccc1OC(C)C | -88*
COCCN1CCc2ncnc(-c3ccsc3)c2CC1 | 4
Cc1ccc2c(c1)c1cccc3c1n2CCN3CCC#N | -103*
CCCCCC(=O)Nc1ccc2c(c1)Cc1ccccc1-2 | 71
Cc1cnc2c(C(=O)N3CCC(c4ccccc4C(=O)O)C3)cnn2c1 (centres undefined) | -7
Cc1cc(C)cc(N2CCN(Cc3ccc(-c4ccn[nH]4)o3)CC2=O)c1 | 4
N#CC1(c2ccc(NC(=O)c3cccnc3NCc3ccncc3)cc2)CCCC1 | -72*
CCOC(=O)N1CCN(C(=O)CC2(c3ccccc3F)CC(=O)N(CCOC)C2=O)CC1 (centres undefined) | 19
COC1CCC(C(=O)NCc2cc(N(C)C)nc(-c3ccncc3)n2)CC1 (centres undefined) | 9
SMILES | Tgondii IFNg
Cc1ccc2[nH]cc(CCN3CC(C(=O)NCCc4ccc(F)cc4)CC3=O)c2c1 (centres undefined) | 179
CCc1cc(C(=O)N2CCC(Cc3nn(C)cc3C(=O)Nc3ccc(F)cc3)CC2)on1 | -30
O=C(Nc1ccncc1)c1cc([N+](=O)[O-])ccc1Cl | -82*
CCN(C(=O)c1cccc2c1OCC2)C1CCS(=O)(=O)C1 (centres undefined) | 25
Nc1nnc(SCc2ccccn2)s1 | 5
COC(=O)CC(=O)C1CN(C(=O)OC(C)(C)C)CC1c1cccc(OC)c1 (centres undefined) | 12
COc1ccc(-c2nc(C)c(C(C)=O)n2O)cc1OC | 10
O=C1CSC(c2ccccc2)N1Nc1nc(N2CCOCC2)nc(N2CCOCC2)n1 (centres undefined) | -14
O=C1NCCN(Cc2ccccc2)C12CCN(S(=O)(=O)c1ccc(F)cc1)CC2 | -10
CS(=O)(=O)N1CCC2(CCOCC2COc2cnccn2)CC1 (centres undefined) | -5
CN(C(=O)C(C)(C)Oc1cc(C(F)(F)F)n(C)n1)c1ccccc1 | 4
CC(C)(C)C1CCc2[nH]nc(C(=O)Nc3cccc(Cn4cncn4)c3)c2C1 (centres undefined) | 0
COc1ccc2cc(C3CN(c4ncccc4F)CCO3)ccc2c1 (centres undefined) | 83
COc1cccc(-c2noc(-c3c(O)c4ccccc4n(C)c3=O)n2)c1OC | 32
Cc1ccc(CC(=O)Nc2ccc(-c3nc(-c4ccc(C)cc4)co3)cc2)cc1 | 27
Clc1ccc(-c2cc(-c3cccs3)c(-c3ccccc3)o2)cc1 | 141
Cc1ccc(C(N)=O)c(N2CCCN(Cc3ccc(F)cc3)C(C(C)C)C2)n1 (centres undefined) | 10
O=C1C(c2c(O)[nH]c3ccccc23)=Nc2ccccc21 | -3
Cc1ccc(-c2nc(Cn3nnc(C(=O)NCc4ccc(F)cc4)c3C)c(C)o2)cc1 | 110
CCCN(Cc1nccn1C)C(=O)c1cc(C)c(C)c(S(N)(=O)=O)c1 | 10
CN(c1ncccc1CNc1nc(Nc2ccc3c(c2)CC(=O)N3)ncc1C(F)(F)F)S(C)(=O)=O | -80*
O=C(Cc1ccccc1)N1CCC2(CC1)Nc1ccc(Cl)cc1-n1cccc12 | 61

Screening results deposited in PubChem by Broad Institute.
